Source: PubChem (several laboratories)
The list is not random: actives were taken first. Their share in the collection is about 3.2%.
ANO1 block = blocks the mouse calcium-activated chloride channel TMEM16A. normalized B-score (activity score, 25-100; higher = stronger inhibition) at 10 µM. HEK293 TMEM16A/YFP iodide influx fluorescence, ionomycin. Q8BHY3. AID 588511. hit rate 1.2% among 310,000;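 active = ratio plate-corrected score three or more library SD toward inhibition, starting fluorescence score within five deviations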;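 also: score derived from kinetic fluorescence span divided by baseline fluorescence per well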
TMEM16A act = activators or potentiators of mouse TMEM16A chloride channel; hit rate 0.3% among 340,000; HEK293 TMEM16A/YFP-H148Q/I152L, iodide quench fluorescence; hits give low values; B-score at 10 µM; AID 623877;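 active = fluorescence-ratio B-score plate-corrected deviation score at least 3 library SD below zero, with starting fluorescence score within 5 deviations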;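 also: channel opened by trigger with iodide after compound preincubation; score built on the fluorescence ratio of max minus min over baseline; more negative score means more quench and so TMEM16A activation or potentiation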
HDAC3 inhib = inhibitors of human histone deacetylase 3 | O15379 | recombinant HDAC3, fluorogenic peptide/trypsin coupled, fluorescence | inhibition, % at 8.3 µM | hit rate 0.15% among 320,000 | AID 2718; in the data active = inhibition above about 26%, passing the limit was not always enough
CHT allo act = human CHT allosteric activation. Q9GZV3. CHT-expressing cells, membrane potential dye, choline EC20; hits give high values; LV-AA mutant CHT in HEK293 cells. B-score at 10 µM. hit rate 0.49% among 310,000;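 active = initial fluorescence not abnormally high and integrated response B-score, plate-corrected, over 3 SD above library mean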
PHOSPHO1 block = inhibitors of human PHOSPHO1 phosphatase; Q8TCT1; inhibition, % at 13.3 µM; recombinant PHOSPHO1, absorbance phosphatase assay; hit rate 1.1% among 290,000; AID 1565; in the data active = inhibition above about 60%
Target sequence (Q8TCT1 whole entry, looked up): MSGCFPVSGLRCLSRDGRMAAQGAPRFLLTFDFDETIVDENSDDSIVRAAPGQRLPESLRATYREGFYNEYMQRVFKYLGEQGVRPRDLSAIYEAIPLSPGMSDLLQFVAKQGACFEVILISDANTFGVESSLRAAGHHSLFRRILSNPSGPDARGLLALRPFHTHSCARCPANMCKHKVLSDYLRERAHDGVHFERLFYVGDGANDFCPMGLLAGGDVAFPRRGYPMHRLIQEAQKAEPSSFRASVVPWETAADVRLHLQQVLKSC
CHT block = human CHT choline transport inhibition. Q9GZV3. CHT-expressing cells, membrane potential dye, choline response; hits give low values. B-score at 10 µM. hit rate 0.86% among 310,000;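 active = B-score over 3 SD under the library average, and starting fluorescence ratio not unusually high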;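 also: choline stimulus applied at its EC90 after an EC20 pre-addition; B-score computed on integrated fluorescence ratio after choline addition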
Numbers without * were called inactive; i = inactive; ? = inconclusive; / = no result shown.

SMILES	ANO1 block	TMEM16A act	HDAC3 inhib	CHT allo act	PHOSPHO1 block	CHT block
CCCn1c(-c2ccc(F)cc2)n[nH]c1=S	i	i	-9	i	91*	i
CCOc1ccc(C(C)=O)cc1CSc1nnc(-c2ccoc2C)n1N	i	i	-2	i	75*	i
COc1cccc(NC(=O)COC(=O)c2c(C)nn(-c3ccccc3)c2C)c1	/	i	7	/	/	/
Cn1cncc1C#Cc1ccc2cc(C(C)(C)O)oc(=O)c2c1	/	-11*	-1	/	/	/
COc1ccccc1OCC(=O)NCCc1nc2ccccc2[nH]1	i	i	-2	i	-13	i
Cc1ccc(-c2cc3ccccc3nc2N)cc1	i	i	-19	i	38	i
O=C1COc2ccc(C(=O)COC(=O)Cc3ccc(Cl)cc3)cc2N1	i	i	2	i	-16	i
Cn1c(NCCN2CCCCC2)cc(=O)n(C)c1=O	i	i	0	i	-16	i
Cc1cccc(-n2nnc(C(=O)NCc3ccc4c(c3)OCO4)c2N)c1	i	i	2	i	60*	i
COc1ccc2[nH]c3c(=O)n(CCCCC(=O)N4CCCC4)c(=S)[nH]c3c2c1	i	i	-1	i	100*	i
COCCOC(=O)C1=C(N)Oc2c(oc(CO)cc2=O)C1c1c(F)cccc1Cl (stereo not drawn)	i	i	-4	i	-26	i
COC(=O)c1[nH]c2ccccc2c1NC(=O)C(C)N1CCN(C(=O)c2ccco2)CC1 (stereo not drawn)	i	i	0	i	72*	i
COC(=O)c1ccc(CSc2nc3ccccc3o2)cc1	25*	i	3	i	7	i
CCCCCCC(=O)Nc1nc(C)c(-c2csc(Nc3ccc(Cl)cc3)n2)s1	i	i	-4	i	72*	i
Cc1ccccc1NC(=O)NNC(=O)c1ccc2ccccc2c1O	i	i	-8	i	19	i
CCn1c(CNC(=O)Cc2ccc(OC)cc2)nnc1SCC(=O)c1ccccc1	/	-35*	/	/	59	/
O=C1NC(=S)SC1=C1CCCCCC1	i	i	11	i	84*	-6*
CCCCC1=CC2=CC(=O)C(C)(OC(=O)CC)C(=O)C2=CO1 (stereo not drawn)	i	i	-1	i	/	i
CN(C)c1ccc(P(=O)(OCc2ccccc2)C(O)c2ccncc2)cc1 (stereo not drawn)	25*	i	0	i	6	i
NS(=O)(=O)c1ccc(Oc2ccc(S(N)(=O)=O)cc2)cc1	i	-4.9*	2	i	62*	i
CC(NC(=O)CCNC(=O)c1ccc(Br)cc1)c1ccc(S(N)(=O)=O)cc1 (stereo not drawn)	i	i	-7	i	/	i
Cc1nnc(SCC(=O)Nc2sc3c(c2C(=O)c2ccccc2)CCCC3)s1	i	i	0	8.1*	1	i
COC(=O)c1ccc(OCC(=O)NC2CCCCCC2)cc1	i	i	1	i	63*	i
Nc1c(C(=O)O)sc2nc3c(cc12)CCCC3	i	i	-1	i	51	i
O=[N+]([O-])c1ccc(S(=O)(=O)NCCS(=O)(=O)N2CCN(c3ccccc3)CC2)cc1	i	-29*	1	i	12	i
SMILES	ANO1 block	TMEM16A act	HDAC3 inhib	CHT allo act	PHOSPHO1 block	CHT block
CC(CC(=O)NCc1ccc(F)cc1)c1ccccc1 (stereo not drawn)	i	i	-9	i	39	i
O=[N+]([O-])c1cccc(S(=O)(=O)Nc2nc3ccccc3nc2Nc2cccc(S(=O)(=O)N3CCCCC3)c2)c1	/	-5.3*	/	/	-2	/
O=C(Nc1nc(=S)ss1)c1ccc(Cl)cc1Cl	100*	i	6	i	34	-9.2*
O=C(Nc1ccc(Nc2ccncc2)cc1)c1ccc([N+](=O)[O-])cc1	i	-6.1*	6	i	47	i
COCCN1C(=O)/C(=C/c2ccc(OCc3ccc(C(=O)O)cc3)c(OC)c2)SC1=Nc1ccccc1	100*	i	6	i	-8	i
COC(=O)c1ccc2nc(NC(=O)CN3C(=O)CCC3=O)sc2c1	i	i	-1	i	71*	i
O=c1[nH]c2ccc(N=Cc3c(O)ccc4cc(Br)ccc34)cc2[nH]1	/	i	/	/	-16	/
O=C(NCc1ccc(F)cc1)c1cc(S(=O)(=O)N2CCCCC2)ccc1N1CCOCC1	/	i	/	/	/	/
CSc1ccccc1OCc1cc(C(=O)N2CCNC(=O)C2)no1	i	i	5	i	2	i
C/C(=N/NS(=O)(=O)c1ccc(Br)cc1)c1ccc(NC(=O)c2ccc(C)o2)cc1	i	i	18	i	74*	i
NS(=O)(=O)c1ccc(CCNC(=O)COC(=O)C2CCC2)cc1	i	-4.6*	-2	i	-9	i
O=C(CNCc1cccs1)NC12CC3CC(CC(C3)C1)C2	i	i	4	i	24	i
O=C(O)c1ccc(/C=N/n2c(C3CCCCC3)n[nH]c2=S)cc1	i	i	6	i	/	i
CCOc1ccccc1NC(=O)C(OC(=O)c1ccc(O)cc1)c1ccccc1 (stereo not drawn)	25*	i	5	i	-2	i
COc1ccc(N/C=C/C(=O)c2ccc(C)cc2)c([N+](=O)[O-])c1	i	-7.2*	0	i	/	i
CCOCCCNc1ncnc2c1[nH]c1ccccc12	i	i	3	i	31	i
COc1cc(OC)cc(C(=O)N[C@H](C(=O)OCC(=O)c2ccc3c(c2)NC(=O)CO3)C(C)C)c1	i	i	4	i	2	i
CCOC(=O)N1CCN(C(=O)c2ccc(N(Cc3ccc(C)cc3)S(C)(=O)=O)cc2)CC1	i	i	?	i	0	i
Cc1cc(C(=O)Nn2c(C3CCCCC3)nc3ccccc3c2=O)ccc1[N+](=O)[O-]	i	i	7	i	-9	i
c1ccc(CSc2nnc(-c3ccccc3)c(-c3ccccc3)n2)cc1	i	i	-2	i	/	i
O=C(Cc1ccccc1F)Nc1nc(-c2ccc(F)cc2)cs1	25*	i	7	i	27	i
COC(=O)c1ccc(CSc2cc(C)c3ccccc3n2)o1	i	i	?	i	-51	i
